# Results filed as inconclusive are left out. Where a call stands in place of a potency, no number is given. The source holds several records for some structures; these can differ, active in one and inactive in another. Calls of active or inactive are those of the source. Calls come from the whole dose curve.
# Target: Retinoic acid receptor RXR-alpha (Homo sapiens) (UniProt P19793)
# Assay: qHTS assay to identify small molecule agonists of the RXR signaling pathway (AID 1159527); note: nearly all actives have a fitted effect of over 35% in size
# Settings: HEK293T RXRa-UAS-bla, beta-lactamase ratio, 16 h; series mostly up to 76.8 µM
# Procedure, shortened: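 Read-out: beta-lactamase FRET ratio (405 nm excitation, 460 and 530 nm emission) after 2 hr substrate loading at room temperature. Cells were RXR-alpha-UAS-bla HEK 293T treated with compounds for 16 hr in 2% charcoal-stripped FBS medium.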
# Potency is the fitted concentration of half-maximal effect.
# Retinoic acid receptor RXR-alpha (Homo sapiens), sequence (P19793 whole entry, looked up): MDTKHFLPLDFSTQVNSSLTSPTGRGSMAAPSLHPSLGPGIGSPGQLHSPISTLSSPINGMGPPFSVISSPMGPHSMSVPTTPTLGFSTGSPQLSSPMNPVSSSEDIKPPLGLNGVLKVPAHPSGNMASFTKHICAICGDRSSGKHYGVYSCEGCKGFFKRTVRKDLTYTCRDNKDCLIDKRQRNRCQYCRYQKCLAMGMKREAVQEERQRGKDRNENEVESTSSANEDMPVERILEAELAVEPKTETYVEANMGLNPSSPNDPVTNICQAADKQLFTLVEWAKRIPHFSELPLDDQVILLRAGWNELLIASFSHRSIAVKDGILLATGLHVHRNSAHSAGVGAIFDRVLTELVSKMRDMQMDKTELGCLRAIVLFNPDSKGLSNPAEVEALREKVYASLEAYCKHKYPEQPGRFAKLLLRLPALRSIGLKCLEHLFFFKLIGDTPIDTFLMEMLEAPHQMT
row,Compound,Potency
1,Cc1cc(Cl)ccc1OCC(=O)O,inactive
2,CNC,inactive
3,C[C@]12CCC(=O)C=C1CC[C@@H]1[C@@H]2CC[C@]2(C)C(=O)CC[C@@H]12,inactive
4,O=C(O)c1nc(Cl)ccc1Cl,inactive
5,CCn1cc[n+](C)c1C,inactive
6,CCC[N+]1(C)CCCC1,inactive
7,COCC(=O)N(c1c(C)cccc1C)C(C)C(=O)OC (stereo not given),inactive
8,CC[N+](CC)(CC)CC,inactive
9,CCCn1cc[n+](C)c1,inactive
10,O=C(O)CCl,inactive
11,C[N+](C)(C)Cc1ccccc1,inactive
12,CCCC[n+]1ccccc1C,inactive
13,CCCC[n+]1ccccc1,inactive
14,Oc1cccc2cccnc12,inactive
15,Nc1ccc(Cl)cc1,8.71 µM (active) and inactive
16,Cc1cc(-c2ccc(N)c(C)c2)ccc1N,inactive
17,CCCCCC[n+]1ccccc1,inactive
18,Nc1ccc(-c2ccc(N)cc2)cc1,inactive
19,C1CCC(NC2CCCCC2)CC1,inactive
20,OCCOc1ccccc1,inactive
21,CCCC[N+]1(C)CCCC1,inactive
22,Nc1ccccc1,inactive
23,Cc1cc(Cl)ccc1N,inactive
24,CCCCCCn1cc[n+](C)c1,inactive
25,O=c1[nH]c(=O)n(Cl)c(=O)n1Cl,inactive
26,COc1ccc(N)cc1,inactive
27,O=P1(N(CCCl)CCCl)NCCCO1 (stereo not given),inactive
28,COc1ccccc1N,inactive
29,O=[N+]([O-])c1ccccc1O,inactive
30,COP(=O)(OC)OC=C(Cl)Cl,inactive
